Assay results reported in PubChem BioAssay (EPA / NIEHS).
The source made the active and inactive calls. Rule for the calls: active = hit-call score of the fitted dose curve at least 0.9, where 1 is the maximum; inactive = score below 0.9.

Test: BSK_3C_VCAM1: BioMAP Diversity Plus: 3C Assay for Vascular cell adhesion molecule 1 (VCAM1) Biomarker Activity (AID 2282999)
Conditions: BioMAP 3C HUVEC, VCAM1 ELISA, cytokine-stimulated; actives raise or lower the signal
Experimental: BSK_3C is a cell-based, multiplexed-readout assay that uses umbilical vein endothelium, a human vascular primary cell, with measurements taken at 24 hours after chemical dosing in a 96-well plate.BSK_3C_VCAM1 is an assay component measured in the BSK_3C assay. It measures VCAM-1 antibody related to regulation of gene expression using ELISA technology.Data from the assay component BSK_3C_VCAM1 was analyzed into 1 assay endpoint. This assay endpoint, BSK_3C_VCAM1, was analyzed with bidirectional fitting relative to DMSO as the negative control and baseline of activity. Using a type of binding reporter, gain or loss-of-signal activity can be used to understand changes in the signaling as they relate to the gene VCAM1. Furthermore, this assay endpoint can be referred to as a primary readout, because this assay has produced multiple assay endpoints where this one serves a signaling function. To generalize the intended target to other relatable targets, this assay endpoint is annotated to the cell adhesion molecules intended target family, where the subfamily is Immunoglobulin CAM.
The levels of cell surface (or secreted, indicated by the prefix "s") biomarker endpoints were measured by ELISA. Overt cytotoxicity to cells in confluent adherent cultures (all systems other than the BT system) was assessed by measuring total protein levels using sulforhodamine B (SRB) staining in parallel cultures at the time of biomarker measurements, indicated as SRB endpoints. For proliferation assays for adherent cell types, individual cell types are cultured at sub-confluence and relative cell numbers quantified by SRB staining at time points optimized for each system (48 h: 3C and CASM3C systems; 72 h: BT and HDF3CGF systems; 96 h: SAg system). SRB was performed by staining cells with 0.1% SRB after fixation with 10% TCA and reading wells at 560 nm.Viability and proliferation of PBMC (T cells) was quantified by Alamar Blue reduction for the SAg and BT systems. For PBMC viability (referred to as PBMC Cytotoxicity within the assay endpoint names), cells were plated (75,000/well in a 96-well plate) and then chemical samples added for 1 h before addition of activators, SEB and TSST-1 (20 ng/mL final concentration each). Cells were incubated for 90 h. Then, Alamar Blue (20 uL/well) (Invitrogen, Cat DAL1100) was added for 6 h, and the plates were read with a fluorescence microplate reader at 546/580 nm (excitation/emission). For PBMC proliferation, cells were plated and activated as above but incubated for only 16 h prior to addition of Alamar Blue. Plates were read after 6 h.

| Structure (SMILES) | outcome | AC50 |
| --- | --- | --- |
| Cc1cc(Cl)ccc1OC(C)C(=O)O (stereo not given) | inactive |  |
| Oc1cccc(-c2ccccc2)c1 |  | 37.1 µM (active) |
| Cc1cc(Cl)ccc1N | inactive |  |
| O=C1C=CC(=O)c2ccccc21 |  | 3.48 µM (active) |
| Oc1ccc(Cc2ccc(O)cc2)cc1 | inactive |  |
| O=C(Cc1ccccc1)OCCc1ccccc1 | inactive |  |
| Cc1ccc2nc3sc(=O)sc3nc2c1 |  | 7.59 µM (active) |
| CC(C)(COCC1CO1)COCC1CO1 (stereo not given) | inactive |  |
| N#Cc1cccnc1 | inactive |  |
| CN(C)C(=S)S | inactive |  |
| C=CC(Cl)CCl (stereo not given) | inactive |  |
| O=C(O)C1(c2ccc3c(c2)OC[C@H](Cc2ccc(-c4ccccc4)cc2)[C@H]3O)CCCC1 |  | 20 µM (active) |
| Oc1cc(Cl)c(Cl)cc1Cl | inactive |  |
| CCOC(=O)C(SP(=S)(OC)OC)c1ccccc1 (stereo not given) |  | 25.8 µM (active) |
| CCOP(=S)(OCC)SCS(=O)(=O)C(C)(C)C | inactive |  |
| O=C(O)COc1cc(Cl)c(Cl)cc1Cl | inactive |  |
| CCOC(=O)CC(=O)CCl |  | 20 µM (active) |
| Nc1ccc(N)cc1 | inactive |  |
| CC(C=O)Cc1ccc2c(c1)OCO2 (stereo not given) | inactive |  |
| CCN(CC)C(=O)C(Cl)=C(C)OP(=O)(OC)OC | inactive |  |

| Structure (SMILES) | outcome | AC50 |
| --- | --- | --- |
| c1ccc2sc(SNC3CCCCC3)nc2c1 | inactive |  |
| CCOC(=O)CCN(SN(C)C(=O)Oc1cccc2c1OC(C)(C)C2)C(C)C |  | 20 µM (active) |
| CCOP(=O)(OCC)SCCSCC | inactive |  |
| NC(=O)CCl | inactive |  |
| O=C(CCl)NCO | inactive |  |
| Oc1c(Br)cc(Br)cc1Br |  | 31.4 µM (active) |
| OC(Cc1ccccc1Cl)(Cn1cncn1)C1(Cl)CC1 (stereo not given) | inactive |  |
| Oc1c(Cl)cc(Cl)cc1Cl | inactive |  |
| O=c1oc2ccccc2c(O)c1C(CC(O)c1ccc(-c2ccc(Br)cc2)cc1)c1ccccc1 (stereo not given) |  | 21.6 µM (active) |
| O=S(=O)(c1ccc(Cl)cc1)c1cc(Cl)c(Cl)cc1Cl | inactive |  |
| CCCCOC(=O)COC(=O)c1ccccc1C(=O)OCCCC | inactive |  |
| Cc1cccc(OP(=O)(Oc2cccc(C)c2)Oc2cccc(C)c2)c1 | inactive |  |
| CCCCCCCCCCCCc1cccc(S(=O)(=O)O)c1 | inactive |  |
| CCCCCCCCCCCCN(C)C | inactive |  |
| O=C(N[C@H]1CN2CCC1CC2)c1ccc2c(c1)OCCO2 | inactive |  |
| Nc1c(Oc2ccccc2)cc(O)c2c1C(=O)c1ccccc1C2=O | inactive |  |
| O=S(=O)(C(Cl)(Cl)Cl)C(Cl)(Cl)Cl |  | 2.08 µM (active) |
| CC1(C)[C@H](C(=O)O[C@H](C#N)c2cccc(Oc3ccccc3)c2)[C@@H]1/C=C(\Cl)C(F)(F)F | inactive |  |
| O=[N+]([O-])c1cccc2ccccc12 | inactive |  |
| Clc1cccc(Cl)c1Cl | inactive |  |
